This passage reports sensor-assay potency score (higher = more potent) results from the OligoGym collection.
Note: reference of the scale not given here.

In the first test the target is EPDR1. Nature of the test: pooled miR-30 sensor sort-seq; sequence = guide strand. To be noted: shRNA.
Turning to TCAATCTGAAACATCACTCCAT, the sensor-assay potency score (higher = more potent) was found to be 1.13.
On to TACGAGGGAACTCTAGTCCTGG, for which the sensor-assay potency score (higher = more potent) is -0.607.
For the sequence TTAGGAGACAATAGTCTCCTGA, the sensor-assay potency score (higher = more potent) was -0.95.
In the case of TAGTCTCATATCCATCTCCAGC, the sensor-assay potency score (higher = more potent) is -1.45.
For the sequence TCTAGCTGACTTTCTGTCCGAC, the sensor-assay potency score (higher = more potent) was -0.0561.
As to TATTCAAATAATCTCTTGCAGG, the sensor-assay potency score (higher = more potent) is -0.781.
Still for that read-out and setting: then TAGGATCTAGCTGACTTTCTGT, with 0.667; and TAGCATTCACATCTTGACTAGT, with 0.0481.
On to TAGGATTCTCTAAACTGCCTTG, for which the sensor-assay potency score (higher = more potent) is -0.223.

The target of another test is EPGN. Described as above. To be noted: shRNA.
As to TATGTTGTCAGCTTGCTGGGCT, the sensor-assay potency score (higher = more potent) stood at 0.572.
Turning to TAAGAATCCACAGCATATGAAG, the sensor-assay potency score (higher = more potent) was -1.16.
For the sequence TTTCATAAGAATCCACAGCATA, the sensor-assay potency score (higher = more potent) is -0.859.
As for TTGAATAAAAGATAGACTGATA, the sensor-assay potency score (higher = more potent) is -0.413.
As for TTCTATGTTGTCAGCTTGCTGG, the sensor-assay potency score (higher = more potent) was -0.845.
Regarding TAATAGTAATCCAACACCAATC, the sensor-assay potency score (higher = more potent) is -1.34.
Consider TAACCAGTAAAACACCTGCAGA, for which the sensor-assay potency score (higher = more potent) is -1.05.
Take AACCACTTAATAGTAATCCAAC: the sensor-assay potency score (higher = more potent) was -1.22.
Consider ATAACCAGTAAAACACCTGCAG, for which the sensor-assay potency score (higher = more potent) is -0.113.
With TTGGAGGTGTTACAGTCACGGC, the sensor-assay potency score (higher = more potent) is -1.5.
Consider TTTCTCTAGCTCATGGTGGAAT, for which the sensor-assay potency score (higher = more potent) was -1.09.
As for TGCAGTAACTGTTATGATCTTC, the sensor-assay potency score (higher = more potent) is -0.113.

The target of the next test is EPHA6. The description is as above. To be noted: shRNA.
Consider TACAGTTGTTGTATCAAGCAAC, for which the sensor-assay potency score (higher = more potent) worked out at 0.0165.
TTGGCTTGAATTTAATTCCGTG displayed a sensor-assay potency score (higher = more potent) of 0.00331.
For TTTTCTGAGCTGCATCACGGGA, the sensor-assay potency score (higher = more potent) was -0.977.
Regarding ATTTCTTGTAGAAAACACGGAC, the sensor-assay potency score (higher = more potent) was -0.586.
As for TTTCTTACAGATTACACTGTAT, the sensor-assay potency score (higher = more potent) is -0.425.
With TTTCTGACTGTAGCCACTGTAT, the sensor-assay potency score (higher = more potent) is -1.06.
With TATCAAGCAACACAACTTGGTT, the sensor-assay potency score (higher = more potent) was -0.642.
With TTCAGCTCGGAAATAACCCTTT, the sensor-assay potency score (higher = more potent) was -0.23.
In turn, TTCCATTACATTACATACCTGG yielded a sensor-assay potency score (higher = more potent) of 0.0947.
Regarding TGTATCAAGCAACACAACTTGG, the sensor-assay potency score (higher = more potent) is -0.401.
In turn, TTACAGATTACACTGTATGTGA displayed a sensor-assay potency score (higher = more potent) of 0.175.

For another test, the target named is EPHA8. Described as above. To be noted: shRNA.
Consider TTGTCCTTCTCGTAGTACTTGA, for which the sensor-assay potency score (higher = more potent) was -0.781.
With TTGATCTCAGCATAGACGCGCC, the sensor-assay potency score (higher = more potent) is -0.595.
Same read-out and setting: then TTCTCGTAGTACTTGATCTCAT, with -0.461; and ATTTTCTCGATGTGGATCCTAG, with -0.272; and TGCATGATGGTGAACTGCCCGT, with -1.1.
For ATGAGCGTCAGGCAGATCCAGA, the sensor-assay potency score (higher = more potent) is -1.66.
In the case of TCCAGAGTCACTGATGTCCCAT, the sensor-assay potency score (higher = more potent) was -0.773.
As to TAGTACTTGATCTCATACTCCA, the sensor-assay potency score (higher = more potent) is -0.186.
